D1 PAM – Potentiators of Human D1 Dopamine Receptor: qHTS; HEK293 TREx D1 cells, calcium flux, dopamine EC20 potentiation; potentiation, % at 10 µM; 0.036% of 360,000 active; AID 504651, 2011; in the data active = potentiation above about 30%
D3 ag – qHTS of D3 Dopamine Receptor Agonist: qHTS | max activation, % | D(3) dopamine receptor (Homo sapiens), P35462 | D3R DiscoveRx beta-arrestin cells, luminescence, 90 min | 0.58% of 410,000 active; in the data active = max activation above about 30%
Target sequence (P35462 whole entry, looked up): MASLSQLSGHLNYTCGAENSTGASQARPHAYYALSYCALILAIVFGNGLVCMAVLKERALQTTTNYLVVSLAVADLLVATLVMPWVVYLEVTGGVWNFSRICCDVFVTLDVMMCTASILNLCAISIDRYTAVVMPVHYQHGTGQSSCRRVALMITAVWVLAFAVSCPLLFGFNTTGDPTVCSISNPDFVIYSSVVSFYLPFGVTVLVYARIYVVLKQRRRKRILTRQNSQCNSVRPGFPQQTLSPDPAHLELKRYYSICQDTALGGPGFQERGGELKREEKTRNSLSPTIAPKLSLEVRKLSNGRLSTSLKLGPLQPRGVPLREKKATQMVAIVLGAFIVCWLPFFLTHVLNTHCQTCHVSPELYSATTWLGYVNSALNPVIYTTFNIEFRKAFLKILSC
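Agonist-mode cell screen: cells plated at 1500/well and incubated overnight at 37 °C, then exposed to library compounds for 90 min at 37 °C. Detection reagent was added for 30–60 min at room temperature, and luminescence was read.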
D1 agonist – Allosteric Agonists of the Human D1 Dopamine Receptor: qHTS; D(1A) dopamine receptor (Homo sapiens), P21728; activation, % at 2 µM; HEK293 T-REx D1 cells, calcium flux, agonist mode; AID 504660, 2011; 1% of 360,000 active; in the data active = activation above about 30%
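Inducible HEK293 T-REx D1 cells, force-coupled to calcium signalling, were plated at 4000 cells/well with tetracycline and held overnight at 30 C. After no-wash calcium dye loading, compound-evoked calcium rise over 180 s flagged agonists.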
ERG-DNA inh – qHTS for Small Molecule Inhibitors of the ERG Ets/DNA interaction; 0.028% of 370,000 active; AID 624246, 2012; fluorescence polarization, His-ERG Ets domain / labelled DNA; Potency, µM (highest dose often 76.9 µM), usual class: inhibitors; active = well fitted inhibition curve with a large enough effect in the polarisation, with a control signal flat; inconclusive = small, poorly fitted or top-dose-only effect, or effect the other way, or a change in a side signal; inactive = no such curve, though single readings can be large or run the other way; the % refers to the polarisation;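 note: polarization taken with two DNA probes labelled with fluorescein and Texas red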
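His-tagged ERG Ets domain (1 uM in the protein solution; 300mM KCl, 50mM Tris-HCl, 1mM EDTA, 1mM DTT, pH 7.5) received compound, then a probe mix of 5 nM fluorescein-DNA and 100nM Texas-615-DNA. Fluorescence polarization was read for both dyes.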
D1 antag – Antagonist of Human D 1 Dopamine Receptor: qHTS. 3.2% of 360,000 active. HEK293 TREx D1 cells, calcium flux, dopamine EC80; active compounds read low. D(1A) dopamine receptor (Homo sapiens), P21728. AID 504652, 2011. activity change, negative = inhibition, % at 10 µM; in the data active = activity change below about -30%
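After overnight tetracycline induction at 30 C, force-coupled D1 HEK293 cells took up a no-wash calcium dye at room temperature. Compounds were added and monitored 180 s, and the response to EC80 dopamine was then recorded.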
DRD3 antagonist – qHTS of D3 Dopamine Receptor Antagonist: qHTS; D3R cells, DiscoveRx beta-arrestin luminescence, antagonist mode; active compounds read low; max response, negative = inhibition, %; 2.5% of 360,000 active; AID 652054, 2013; in the data active = max response below about -50%; inconclusive = no clear call, values can overlap the other calls
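Cells plated overnight at 1500 cells/well, then exposed to library compounds with dopamine controls for 90 minutes at 37 degrees C. DiscoveRx reagent added for 30–60 minutes at room temperature; luminescence read, quantitative HTS format.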
Large screens that a line does not name were inactive; ! = not confirmed by another sample. A selection: hits, their analogues and other compounds. The true share with any hit is near 6.1%.

CCOc1ccc(NC(=O)CSc2nnc(Cn3cnc([N+](=O)[O-])n3)n2C)cc1	none
CC(=O)Nc1ccc2nc3c(=O)n(C)c(=O)n(C)c3nc2c1	D1 agonist 34
C[C@@]12CCC3[C@@](CCC4[C@@]3(C)CCC[C@@]4(C)C(=O)N3CCOCC3)(CC1=O)C2 (stereo partly drawn)	D3 ag 31.4 (no result: D1 PAM, D1 agonist, D1 antag)
O=C(CCc1c[nH]c2ccccc12)N=Nc1c(O)[nH]c2ccccc12	D1 antag -44
O=C(Cc1ccc(F)cc1)NC1CCSC1=O (stereo not drawn)	D1 antag -33
CC1CC(C)CN(C(=O)Cn2c(SCC(=O)N3CCc4ccccc4C3)nc3ccccc32)C1 (stereo not drawn)	D1 antag -65.0
Cc1nc(SCCOc2ccc(F)cc2)c2ccccc2n1	D1 agonist 33.6
COC1=C/C(=C/c2c(N)n3nc(-c4ccc(C)cc4)sc3nc2=O)C=CC1=O	none
O=C(NCCN1CCN(c2cccc(Cl)c2)CC1)C1CCCN(S(=O)(=O)c2cnc[nH]2)C1 (stereo not drawn)	DRD3 antagonist -85.7 (no result: D1 PAM)
CCOC(=O)COc1ccccc1/C=C\[N+](=O)[O-]	D1 antag -86, DRD3 antagonist -103
COC(=O)c1ccc(C(=O)OC)c(NC(=O)CSCc2ccc(Br)cc2)c1	D1 agonist 33.0, D1 antag -42.3 (no result: ERG-DNA inh)
CCc1ccc(OCC(=O)NCCN(C)C)c(Br)c1	D1 antag -33.6
COC(=O)Cc1ccc(NC(=S)N2CCC(Cc3ccccc3)CC2)cc1	D1 antag -32
CCOc1ccc(NC(=O)NCc2cccn2C)cc1	D1 antag -42.4
COc1ccc(OC)c(CCNC(=O)CN2C(=O)COc3ccc(S(=O)(=O)N4CCCCCC4)cc32)c1	none (no result: DRD3 antagonist)
C[C@@H]1CN([C@@H](C)CO)C(=O)c2cccc(NS(C)(=O)=O)c2O[C@H]1CN(C)C(=O)Nc1ccc(F)cc1	none (no result: D1 PAM, D1 agonist, D1 antag)
Cc1ccc(C(=O)Cc2ccccc2)c(O)c1	none (no result: D1 PAM, D1 agonist, D1 antag)
CN1C(C(=O)NCc2ccco2)=CC(c2ccc(F)cc2)=NS1(=O)=O	none
O=C(c1ccc(F)cc1)C1CCN(Cc2ccc(F)cc2)CC1	DRD3 antagonist -88
Cc1cccc(-n2c(N)c(-c3nc4ccccc4n3C)c3nc4ccccc4nc32)c1	D1 agonist 59.6
CC(=O)N(C)c1ccc(NC(=O)COc2ccc(Br)cc2C)cc1	D1 antag -55
Cc1ccc(-c2ccc(/C=N/n3cnnc3)o2)cc1Cl	none
Cc1cc(C)cc(OCC(=O)NCc2nc(-c3ccccc3)no2)c1	D1 antag -58.0, DRD3 antagonist inconclusive (no result: ERG-DNA inh)
COc1ncnc2c1ncn2CCCNCC(c1ccccc1)c1ccccc1	none (no result: D1 PAM, D1 agonist, ERG-DNA inh, D1 antag)
CCOc1ccc(C(=O)N(Cc2nc(-c3cccc(C)c3)no2)C(C)C)cc1	D1 agonist 47.3 (no result: DRD3 antagonist)
CCOC(=O)CSc1nc(C)c(C(=O)OCC)s1	D1 antag -35.2
Cc1ccccc1OCC(=O)Nc1ccc2c(c1)Cc1ccccc1-2	none
COCCCNCCOCCOc1ccccc1-c1ccccc1	none
C=CCC(CC=C)(CNC(=O)C(=O)Nc1cccc(C(F)(F)F)c1)c1ccccc1	D1 agonist 30 (no result: DRD3 antagonist)
COc1ccc(C(C)(C)C)cc1NC(=O)COC(=O)c1nc2nccc(C)n2n1	none
Cc1nc2nc[nH]n2c(=O)c1NC(=O)c1c(-c2ccccc2Cl)noc1C	none
Cc1onc(-c2ccccc2)c1C(=O)NCc1ccc2c(c1)OCO2	none (no result: ERG-DNA inh)
COCCNC(=O)/C(C#N)=C/c1cc(C)n(C2CCCCC2)c1C	none
CC(C)c1ccc(OCCCCN2CCCCC2)cc1	DRD3 antagonist -88
COc1ccc(N2CCN(Cc3nc4scc(-c5cccs5)c4c(=O)[nH]3)CC2)cc1	none
CC1CC(=O)N(CC(=O)Nc2cccc(F)c2)c2ccccc2S1(=O)=O (stereo not drawn)	none
Clc1ccc(OCCCCN2CCCCC2)cc1	D1 antag -39, DRD3 antagonist -62
Cc1ccc(CSCCNS(=O)(=O)c2ccc(C)cc2)cc1	D1 antag -40
COc1ccc(S(=O)(=O)N2CCN(CCOc3ccccc3Cl)CC2)cc1OC	D3 ag 36, D1 antag -51
O=C(O)c1cc(NC(=O)c2ccccc2F)cc(NC(=O)c2ccccc2F)c1	none
C[C@H](CO)N1C[C@H](C)[C@@H](CN(C)S(=O)(=O)c2ccccc2C#N)OCc2cnnn2CCCC1=O	none (no result: D1 PAM, D1 agonist, ERG-DNA inh, D1 antag)
COC(=O)c1ccc(Cn2ccc(=O)[nH]c2=O)cc1	none (no result: D1 PAM, D1 agonist, D1 antag)
C[C@@H]1C(=O)O[C@@H]2CC34[C@H]5C[C@@H](C(C)(C)C)C36[C@H](OC(=O)[C@@H]6O)OC4(C(=O)O5)[C@@]12O (stereo partly drawn)	D1 antag -38
COc1ccc(OC)c(NC(=O)CCN2CCN(Cc3ccccc3)CC2)c1	DRD3 antagonist inconclusive
CCN(CC)CCNC(=O)c1cc(Cl)c(N)cc1OC	DRD3 antagonist -117
COc1cccc(NC(=O)Cn2c(=O)n(CCC(=O)NCCc3ccc(Cl)cc3)c(=O)c3ccccc32)c1	none (no result: DRD3 antagonist)
Cc1ccc(-c2csc3nc(-c4ccncc4)[nH]c(=O)c23)cc1	D1 antag -34
CCOc1ccc(CCNC(=O)Cn2ncn3nc(-c4ccc(OC)cc4)cc3c2=O)cc1	none
COC(=O)c1cc(NC(=O)Nc2ccccc2)ccc1Cl	D1 agonist 41, D1 antag -54
COc1cccc(Nc2c(Nc3cccc(OC)c3)c(=O)c2=O)c1	DRD3 antagonist -68
O=C(COc1ccccc1F)NNC(=O)Cc1ccc(S(=O)(=O)N2CCOCC2)s1	none
CCc1cc(C(=O)Cc2cnn(-c3ccccc3)c2)c(O)cc1O	D1 agonist 38
Cc1ccc(-n2[nH]c(C)c(/C=N/n3c(C)nc4ccccc4c3=O)c2=O)cc1	none
CN1CCN(C2=Cc3cc(Cl)ccc3Sc3cc(F)ccc32)CC1	none
CCn1c2ccccc2c2nnc(SCC(=O)c3c(N)n(C)c(=O)n(C)c3=O)nc21	none
Cc1c(C(=O)NCc2ccc(Cl)c(Cl)c2)sc(=O)n1Cc1ccc(S(C)(=O)=O)cc1	none (no result: D1 PAM, D1 agonist, ERG-DNA inh, D1 antag)
Cc1ccc(NCc2nnc(SCC(=O)Nc3ccccc3)n2CC2CCCO2)c(C)c1 (stereo not drawn)	none
COc1ccc(-c2nsc3c(SCC(=O)Nc4cc(C)ccc4C)ncnc23)cc1	none (no result: D3 ag, ERG-DNA inh, DRD3 antagonist)
COc1ccc(Cn2c(=O)n(-c3ccc(C)cc3)c(=O)c3c2c2cc(C)ccc2n3C)cc1	D3 ag 37 (no result: DRD3 antagonist)
CC1(C)CC(=O)C2=C(C1)Nc1cc(Cl)ccc1S2	D3 ag 31
